Values without a mark were called inactive.

The subject of this experiment is XIP peptide (Xip251-270) binding. Description: XIP fragment 251-270 binding compounds – biochemical, small-molecule microarray, fluorescence 635/667 nm, 0.1 µg/mL protein, primary screen (AID 1182). The conditions noted are these: fluorescent protein binding, 635 nm, higher = more signal, called active from +8 up or from −8 down.
For the molecule `CO[C@H]1COC(=O)[C@@H](Cc2ccccc2)NC(=O)[C@@H](C)COC(=O)CCC[C@@H]1C`, the composite z-score was 0.0283.

In the case of `C[C@H]1CC[C@H]2C(=O)O[C@H](COc3ccc(C(C)(C)C)cc3)CN2[C@@H]1c1ccc(Br)cc1`, the composite z-score is 1.71.

As for `CC(C)=NOC[C@@H](C)[C@H](OCc1ccccc1)C(C)C`, the composite z-score is -0.0088.

For the molecule `CO[C@@H]1COC(=O)[C@H](CCSC)NC(=O)CC=C[C@@H](C)COC(=O)CCC[C@H]1C`, the composite z-score was 1.2.

As to `C[C@@H](ON=C1[C@H]2CCn3c(=O)n(-c4ccccc4)c(=O)n3[C@H]2[C@H](O)[C@@H]2O[C@H]12)c1cn([C@@H]2COC[C@H]2O)nn1`, the composite z-score is -0.24.

On to `Cc1ccc(S(=O)(=O)N[C@@H]2COC(=O)[C@@H](C)COC(=O)CC=C[C@H]2C)cc1`, for which the composite z-score was -0.21.

Take `CCOC(=O)[C@H](Cc1ccccc1)NC(=O)CCC1CC(OC(=O)NCCc2ccc(F)cc2)CC2(CCCC(COC(=O)NCc3ccccc3)O2)O1` (stereo partly specified): the composite z-score is 0.501.

Consider `CC(C)CON=C1C[C@@H](O)[C@@H](O)[C@@H]2[C@@H]3C(=O)N(C4CCCCC4)C(=O)[C@@H]3CC[C@@H]12`, for which the composite z-score was 0.376.

For the molecule `CCN1C(=O)[C@H]2[C@H]3[C@H](O)[C@H](O)CC(=NNC(=O)OCc4ccc(OC)cc4)[C@@H]3CC[C@H]2C1=O`, the composite z-score is 0.0729.

On to `COC(=O)[C@H]1O[C@@H](c2c(OC)c(OC)c(C)c(OC)c2OC)[C@H](C)[C@@H](O)[C@H]1C`, for which the composite z-score is 0.498.

As for `CC(CCN1CCCCc2nc(C)c(C)cc21)=NO[C@H](C)c1cn([C@H](CO)Cc2ccccc2)nn1`, the composite z-score is -0.28.

With `COC(=O)CC=C[C@H](C)[C@@H](OCc1cccc(Br)c1)[C@@H](C)[C@H](OC)C1CCCCC1`, the composite z-score is 0.685.

Turning to `C=C(C)C(=O)OCC1CN2[C@@H](CC[C@@H](C)[C@@H]2c2ccc(Br)cc2)C(=O)O1` (stereo partly specified), the composite z-score is -0.0135.

For the molecule `CCC(=O)[C@@]1(O)C(=O)N2C(=C3C(=O)OCC[C@@H]31)N(Cc1ccccc1)C(C)=C(C(=O)OC)[C@H]2c1ccccc1`, the composite z-score was -0.0955.

On to `COc1cccc([C@H]2Oc3ccc(OC)cc3C(=NO[C@H](C)c3cn([C@H](CO)Cc4ccccc4)nn3)[C@@H]2O)c1`, for which the composite z-score is -0.0592.

Take `O=C1C[C@@H](O)[C@@H](O)[C@@H]2[C@@H]3C(=O)N(Cc4ccccc4)C(=O)[C@@H]3CC[C@@H]12`: the composite z-score was 0.245.

`CCOC(=O)[C@H](Cc1ccccc1)NC(=O)CCC1CC(OC(=O)NCCc2ccc(F)cc2)CC2(CCCC(COC(=O)NCCc3ccccc3OC)O2)O1` (stereo partly specified): the composite z-score was -0.157.

On to `O=C1C[C@@H](O)[C@@H](O)[C@@H]2[C@@H]3C(=O)N(Cc4ccc5c(c4)OCO5)C(=O)[C@@H]3CC[C@H]12`, for which the composite z-score was 0.245.

For `CCOC(=O)[C@H](CC(C)C)NC(=O)CCC1CC(OC(=O)NCCc2ccc(F)cc2)CC2(CCCC(COC(=O)NCCC(C)C)O2)O1` (stereo partly specified), the composite z-score is -0.0575.

As to `COC(=O)CC=C[C@@H](C)[C@@H](C=NO[C@@H](C)c1cn([C@H](CO)Cc2ccccc2)nn1)OC`, the composite z-score was -0.179.

Take `C[C@@H](c1ccccc1)N1C(=O)[C@H]2[C@H]3[C@H](O)[C@H](O)CC(=O)[C@H]3CC[C@H]2C1=O`: the composite z-score is -0.286.

Turning to `CC(CCN1CCCCc2nc(C)c(C)cc21)=NOC[C@@H](C)[C@H](OCc1ccccc1)C(C)C`, the composite z-score was -0.494.

For `COC(=O)[C@@H]1CC[C@H](C)[C@@H](c2ccc(C)cc2)N1C(=O)c1ccc(C=NO[C@H](C)c2cn([C@@H]3COC[C@H]3O)nn2)cc1`, the composite z-score was 0.604.

`C=CC[C@@H]1C=C[C@H](ON=C(C)CCC(=O)OC[C@H]2O[C@H](C#Cc3ccccc3)C=C[C@@H]2Oc2ccc(C)cc2)[C@@H](CO)O1`: the composite z-score is 1.18.

Turning to `CON=CC[C@@H]1C=C[C@H](OC(C)=O)[C@@H](COC(C)=O)O1`, the composite z-score is 0.726.

Regarding `C=Cc1ccc([C@H]2N[C@H](C(=O)O)CC[C@@H]2C)cc1`, the composite z-score is -0.132.

`O=C(NN=C1C[C@@H](O)[C@@H](O)[C@@H]2[C@@H]3C(=O)N(C4CCCCC4)C(=O)[C@@H]3CC[C@@H]12)OCc1ccccc1`: the composite z-score was 0.152.

In the case of `COc1ccc(O[C@H]2C=C[C@@H](c3ccccc3)O[C@@H]2CON=C2[C@H]3CCn4c(=O)n(-c5ccccc5)c(=O)n4[C@H]3[C@H](O)[C@@H]3O[C@H]23)cc1`, the composite z-score was -0.454.

For `CCOC(=O)[C@H](Cc1ccccc1)NC(=O)CCC1CC(OC(=O)NCc2cccc3ccccc23)CC2(CCCC(COC(=O)NCCC(C)C)O2)O1` (stereo partly specified), the composite z-score is 0.646.

`CC(=O)OC[C@H]1O[C@H](C#Cc2ccccc2)C=C[C@@H]1OC(C)=O`: the composite z-score is -0.794.

In the case of `CO[C@@H]1COC(=O)CC=C[C@@H](C)[C@@H]2C=C[C@H](O)[C@@H](COC(=O)CC=C[C@H]1C)O2`, the composite z-score is 0.0592.

`CC(C)[C@@H](OCc1ccccc1)[C@H](C)C=NOC[C@@H](O)COCc1ccco1`: the composite z-score was -0.0277.

Take `O=C1C[C@@H](O)[C@@H](O)[C@@H]2[C@@H]3C(=O)N(c4cccc(Oc5ccccc5)c4)C(=O)[C@@H]3CC[C@H]12`: the composite z-score is 0.0532.

As for `CC(C)CON=C1C[C@@H](O)[C@@H](O)[C@@H]2[C@@H]3C(=O)N(C4CCCCC4)C(=O)[C@@H]3CC[C@H]12`, the composite z-score is 0.273.

Regarding `CO[C@@H]1COC(=O)[C@@H](C)NC(=O)CC=C[C@@H](C)[C@H](NS(=O)(=O)c2ccc(C)cc2)COC(=O)[C@H](C)NC(=O)CC=C[C@H]1C`, the composite z-score is 0.199.

For `C[C@H]1CC[C@H]2C(=O)OC(CO)CN2[C@@H]1c1ccc(Br)cc1` (stereo partly specified), the composite z-score is 0.201.

(Values after PubChem BioAssay.)
